Compounds with a hit are over-represented: about 6.5% of the library has one in this group of screens.
Vaccinia Venus = vaccinia inhibition (Venus reporter); Vaccinia virus Venus reporter expression, fluorescence; Potency, µM (highest dose often 36.5 µM), without a hit: at the top dose activity change, negative = inhibition, actives largely listed as inhibitors; actives 0.46% (n = 330,000); calls by dose curve; tested in A549 cells; note: potency is the fitted concentration of half-maximal effect; nearly all actives have a fitted effect of over 30% in size
HCMV inh = blocks human cytomegalovirus replication; activity change, negative = inhibition, % at 57.5 µM; HFF cells, HCMV-luciferase reporter, 72 h; active compounds read low; AID 1259415; actives 4.5% (n = 410,000); in the data active = activity change below about -60%; inconclusive = no clear call, values can overlap the other calls; inactive = above about -39%
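Steps: HFFs plated, 16 h 37C; compounds added; HCMV-luciferase added to MOI 1 PFU/cell; 72 h 37C; OneGlo reagent, 5 min room temperature; luminescence read, normalized to controls.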
MARV entry inh = blocks Marburg virus binding to or entry into cells; Potency, µM (top dose mostly 37.8 µM), inactives show top-dose activity change, negative = inhibition, actives largely listed as inhibitors; AID 540276; Marburg virus pseudotyped entry inhibition, cell reporter; actives 1.8% (n = 300,000); calls by dose curve; tested in HEK293 cells; note: potency is the fitted concentration of half-maximal effect
Lassa entry inh = blocks Lassa virus binding to or entry into cells. Lassa virus pseudotype entry inhibition, cell reporter. Potency, µM (doses to about 37.9 µM), inactives show top-dose activity change, negative = inhibition, hits mostly inhibitors. actives 1.2% (n = 300,000). AID 540256; calls by dose curve; tested in HEK293 cells; note: potency is the fitted concentration of half-maximal effect; nearly all actives have a fitted effect of over 50% in size
FMDV inh = blocks foot and mouth disease virus; FMDV antiviral cell-based qHTS; Potency, µM (titrated, usually from 57.9 µM), inactives show at the highest dose activity change, negative = inhibition, actives largely listed as inhibitors; AID 1159524; actives 1.2% (n = 410,000); calls by dose curve; tested in HEK293T cells; note: read-out not given here; potency is the fitted concentration of half-maximal effect; nearly all actives have a fitted effect of over 45% in size
VACV mCherry inh = inhibitors of vaccinia virus infection (mCherry reporter signal) | actives 0.63% (n = 310,000) | AID 720579 | Vaccinia virus mCherry reporter infection, fluorescence | Potency, µM (series often up to 36.5 µM), without a hit: at the top dose activity change, negative = inhibition, usual class: inhibitors; calls by dose curve; tested in A549 cells; note: potency is the fitted concentration of half-maximal effect; nearly all actives have a fitted effect of over 35% in size
* hit, by the source's call; i = inactive; ? = inconclusive; . = no result given; ! = a repeat was not active; [ ] = remark or other dose. % is set by controls: 0 for no effect and ±100 for the full control effect.

SMILES	Vaccinia Venus	HCMV inh	MARV entry inh	Lassa entry inh	FMDV inh	VACV mCherry inh
O=C(N/N=C/c1ccncc1)c1ccccn1	.	.	.	.	34%	.
COc1cc2c(NC3CCN(C)CC3)nc(N3CCN(C)CC3)nc2cc1OCCOCCN(C)C	-19%	.	.	.	.	-20%
CC(CSc1nc2ccccc2s1)Cn1c(N2CCCC2)nc2c1c(=O)[nH]c(=O)n2C (centres undefined)	-23%	?	8.9µM*	-22%	-2%	-7%
Clc1ccc(-n2ncc3c(N4CCCC4)ncnc32)cc1	-11%	-66*	?	?	10µM*	-2%
CN1CCN(c2cc(N3CCCC3)c([N+](=O)[O-])cc2F)CC1	-24%	-27	11%[46.1 µM]	3%	-7%	-23%
COc1ccc(-c2ccnc(-n3ncc(C(=O)NCc4ccon4)c3C3CC3)n2)cc1F	?	.	.	.	-10%	-15%
COc1ccc(CN(C(=O)Cc2coc3ccc(C)cc23)C2CCS(=O)(=O)C2)cc1 (centres undefined)	4%	-1	-1%[46.1 µM]	-10%[46.1 µM]	-11%	-2%
COc1ccc(-c2nc(-n3c(C)c(C(C)=O)c(C(C)=O)c3C)sc2C)cc1OC	.	48	-21%	3%	-28%	.
COCCn1c(SCc2ccccc2F)nc2c([nH]c3ccccc32)c1=O	-21%	18	.	?	-22%	-21%
CC1=C(C(=O)OCc2ccc3nsnc3c2)N2C(=O)[C@@H](NC(=O)OCc3ccc4nsnc4c3)[C@H]2SC1	-4%	.	.	.	.	i
Cc1cnc(NC(=O)C(C)(C)n2cc(-c3ccc4c(c3)OCCO4)cn2)s1	.	13	.	.	.	.
C[C@H]1[C@H](C)CC[C@]2(C(=O)O)CC[C@]3(C)C(=CC[C@@H]4[C@@]5(C)C[C@@H](O)[C@H](O)C(C)(C)[C@@H]5CC[C@]43C)[C@H]12	13µM*	.	7%	1%	0%	?
CCCc1cc(=O)[nH]c(SCC(=O)Nc2sc(C(N)=O)c(C)c2C(=O)OCCOC)n1	.	-62*	.	.	0%	.
CN1CCN(Cc2cc(Cl)c3cccnc3c2OC(=O)c2cccs2)CC1	?	?	?	-22%	-19%	11µM*
Cc1ccc(-n2ncc3c(N4CCC(C(N)=O)CC4)ncnc32)c(C)c1	.	.	12%	?	53%	.
CCCCN1CCc2c([nH]c3ccccc23)C1=O	-16%	71	?	5%	37%	.
CN(C)CC[C@@H](c1ccc(Br)cc1)c1ccccn1	-4%	?	8.9µM*!	?	-25%	i
O=C(N/N=C/c1ccc2c(c1)OCO2)c1ccc2c(c1)OCCO2	-28%	21	?	?	10%	?
CC(=O)OC[C@H]1O[C@@H](ON=C(C)CCN2CCCCc3nc(C)c(C)cc32)[C@H](OC(C)=O)[C@@H](OC(C)=O)[C@H]1OC(C)=O	.	.	1%[14.2 µM]	.	.	.
O=C(Nc1ccc(S(=O)(=O)N2CCCCC2)cc1)c1ccc(CN2CCOCC2)cc1	?	.	8.2µM*	?	.	-29%
CSc1cccc(NC(=O)COc2ccccc2)c1	-21%	-80*	2%	19%	45%	-24%
OC1CC2CCC(C1)N2CCCN1c2ccccc2Sc2ccc(Cl)cc21 (centres undefined)	11µM*	-65*	?	-14%[46.1 µM]	-22%	?
Cc1ccc(C)c(N2CCN(C(=O)C3CCCN(c4ncnc5c4nc4n5CCCCC4)C3)CC2)c1 (centres undefined)	.	-69*	.	.	?	.
CC(C)n1cnc2c(NCc3ccccc3)cc(N[C@H](C)CO)cc21	14µM*	.	.	.	8.9µM*	?
c1ccc(-c2cc(-c3ccccc3)[n+](-c3ccccc3)c(-c3ccccc3)c2)cc1	?	-101*	?	?	18µM*	-40%
SMILES	Vaccinia Venus	HCMV inh	MARV entry inh	Lassa entry inh	FMDV inh	VACV mCherry inh
O[C@H]1CN(CC2CCCCC2)[C@@H](c2ccc(Cl)cc2)C[C@@H]1n1cc(C2CC2)nn1	?	-71*	.	.	?	-27%
COc1ccc2c(c1)OC(C)CN(CCNC(=O)c1csc(-c3cccs3)n1)C2 (centres undefined)	14%	.	.	.	-3%	-6%
N#Cc1c(NC(=O)CSc2ncn[nH]2)sc2c1CCCC2	?	-37	?	2.3µM*	?	?
O=C(c1cc2c(=O)oc3ccccc3c2s1)N1CCN(c2ccccc2)CC1	8%	7	7%[46.1 µM]	?	-16%	-14%
CC(C)Cc1nc(N2CCN(C(=O)c3ccccc3)CC2)c(C#N)c2c1CCC2	.	?	?	6.5µM*	?	.
O=C(NCc1cccnc1)c1cnn(-c2nccc(-c3cccs3)n2)c1C1CC1	-12%	.	.	.	-18%	-27%
OC[C@@H]1[C@@H](c2ccccc2)C(c2ccccc2)=NN1c1ccccc1	-11%	8	.	.	-28%	?
CCN(CC)c1ccc(N=C2C(=O)Nc3ccccc32)cc1	-26%	-96*	?	-26%	-22%	-29%
Cc1ccc(Cn2c(CNS(=O)(=O)c3cccc([N+](=O)[O-])c3)nc3cccnc32)cc1	-7%	-24	.	5%[46.1 µM]	58%	-13%
CCCN(CCC)C(=O)Cn1c(=O)n(CCCCCC(=O)NCc2ccccc2Cl)c(=O)c2sccc21	-18%	-21	-2%[46.1 µM]	13%[46.1 µM]	-16%	-14%
CCc1nnc(N/N=C/c2c(F)cccc2Cl)n1N	.	-17	.	.	7%	.
C=CCNC(=S)Nc1cc(C)ccn1	-10%	-83*	5%[14.2 µM]	-2%	-7%	-18%
COc1cccc(CSc2nc3ccncc3[nH]2)c1	-4%	36	?	?	-25%	i
CCC(C)SCc1nc2ccccc2[nH]1 (centres undefined)	-17%	-63*	7%	2%	2%	-16%[1.46 µM]
CCn1c(SCC(=O)c2cc(C)ccc2C)nc2cc(S(=O)(=O)N3CCOCC3)ccc21	-14%	-63*	?	-15%	-27%	i
COc1ccc(NC(=O)c2c(C)oc3ccc(O)c(CN4CCN(Cc5ccccc5)CC4)c23)cc1Cl	-25%	-14	?	7.9µM*	-19%	-11%
O=C(NCc1nnc2n1CCN(Cc1cccc(Cl)c1)CC2)c1cccc(F)c1	0%	.	.	.	-1%	-5%
N[C@@H](Cc1ccc(O)c(O)c1)C(=O)O	-11%	?	16µM*!	?	14%	-12%
CCC[C@@H]1Cc2c(sc3nc(SC)nc(N)c23)CO1	.	.	0%[46.1 µM]	.	.	.
O=[N+]([O-])c1ccc(N/N=C/c2cccc(O)c2)cc1	-13%	122	?	3%[46.1 µM]	10%	-12%
Clc1ccc2nc[nH]c2c1	-7%	.	.	.	.	i
CCc1ccc(NC(=O)c2nc(SCc3ccccc3F)ncc2Cl)cc1	-16%	.	.	.	.	-20%
O=C(Nc1ccccc1)c1cnc(N2CCN(Cc3cccc(C(F)(F)F)c3)C2=O)o1	.	59	.	.	.	.
CCOC(=O)c1cccc2c1-c1ccccc1/C2=N/O	?	-71*	0%	-3%	.	?
